Consider ten compounds from PubChem BioAssay (NCI).

Test systems include OVCAR-8 ovarian; OVCAR-5 ovarian; OVCAR-4 ovarian; SK-OV-3 ovarian; IGROV1 ovarian; OVCAR-3 ovarian; HS 578T breast; NCI/ADR-RES ovarian; T-47D breast; BT-549 breast; MDA-MB-435 melanoma; SW-620 colon; MCF7 breast; HCT-116 colon; HCC-2998 colon; KM12 colon; RPMI-8226 leukemia.
Common to all, as to assay: NCI-60 one-dose screen, 48 h (100 = growth as untreated, 0 = no growth, -100 = all killed)
Settings in all cases: 10 µM unless noted

About 83,000 compounds went through this panel and 20% of them were active in at least one assay; those are over-represented in the sample as a whole.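 Plates (96-well) were seeded with cells, treated with compound at one concentration, and incubated for 48 hours before percent growth was determined.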 A number with no mark means an inactive call. Activity calls are given as the source filed them. Rule for the calls: active = growth percent below 10; inactive = the rest.

As for `CCCCCCCCCCCCCCCCNCCC[C@@H](C)[C@H]1CC[C@H]2[C@@H]3[C@H](OCCCN)C[C@@H]4C[C@H](OCCCN)CC[C@]4(C)[C@H]3C[C@H](OCCCN)[C@]12C`, the growth in the assay on OVCAR-8 ovarian is -48.9% (active); with OVCAR-5 ovarian, -3.67% (active); in the assay with OVCAR-4 ovarian it was -37.1% (active); in the assay with SK-OV-3 ovarian, -45.7% (active); with IGROV1 ovarian it was -41.8% (active); with OVCAR-3 ovarian, -10.5% (active). The growth with HS 578T breast was -34% (active); in the assay on NCI/ADR-RES ovarian it was -60.6% (active); in the assay with T-47D breast, -20.9% (active); with BT-549 breast it was -26% (active); in the assay on MDA-MB-435 melanoma it was -28.3% (active); in the assay on SW-620 colon it was -25.3% (active). For the same compound, the growth in the assay with MCF7 breast was -44.3% (active); with HCT-116 colon it was -16.6% (active); in the assay with HCC-2998 colon it was -32.4% (active); in the assay on KM12 colon, -24.3% (active).
On to `CC(=O)Oc1ccc(Nc2c3ccccc3nc3ccccc23)cc1`, for which the growth in the assay on RPMI-8226 leukemia was -16.2% (active); in the assay on OVCAR-8 ovarian it was -58.9% (active); in the assay on OVCAR-5 ovarian it was 18%; in the assay on OVCAR-4 ovarian, 13.8%; in the assay on SK-OV-3 ovarian it was 3.92% (active); in the assay on IGROV1 ovarian it was -11.8% (active). Moreover, the growth in the assay with OVCAR-3 ovarian was 9.24% (active); in the assay on HS 578T breast it was 25.1%; in the assay with T-47D breast it was 7.4% (active); with BT-549 breast, 55.2%; in the assay on MDA-MB-435 melanoma, 8.19% (active); with SW-620 colon, 3.73% (active). In addition, the growth was 3.91% (active) in the assay on MCF7 breast, 14% in the assay on HCT-116 colon and 18.1% in the assay on KM12 colon.
For the compound `NCCN1CCN(c2nccc(-c3ccc4ccccc4c3)n2)CC1`, the growth in the assay on OVCAR-8 ovarian was 71.3%; with OVCAR-5 ovarian it was 73.8%; in the assay on OVCAR-4 ovarian, 78.7%; in the assay with SK-OV-3 ovarian, 88.6%; with IGROV1 ovarian it was 51.2%; in the assay on OVCAR-3 ovarian, 73.8%. In addition, the growth in the assay on HS 578T breast was 63.9%; in the assay with NCI/ADR-RES ovarian, 69.4%; with T-47D breast, 43.1%; with BT-549 breast, 82.2%; with MDA-MB-435 melanoma, -26.4% (active); with SW-620 colon, -37.9% (active). Besides, the growth is 51.2% in the assay on MCF7 breast, 3.52% (active) in the assay on HCT-116 colon, 14% with HCC-2998 colon and 48.1% in the assay with KM12 colon.
In the case of `CCN(CC)c1ccc(/C=C/C2=[N+](C)c3ccccc3C2(C)C)cc1`, the growth in the assay with RPMI-8226 leukemia was -20.9% (active); with OVCAR-8 ovarian, 24.7%; in the assay on OVCAR-5 ovarian it was 34.7%; in the assay with SK-OV-3 ovarian, -0.178% (active); in the assay with IGROV1 ovarian it was 18.6%; with OVCAR-3 ovarian, 5.97% (active). Also, the growth with HS 578T breast was 27%; in the assay on NCI/ADR-RES ovarian it was 84.8%; in the assay with T-47D breast, 14%; in the assay with BT-549 breast it was 0.697% (active); with MDA-MB-435 melanoma, -1.89% (active); in the assay on SW-620 colon, 15.4%. The growth with MCF7 breast was 4.72% (active); in the assay on HCT-116 colon it was 13.1%; in the assay on HCC-2998 colon, 24.1%; with KM12 colon, -28% (active).
Take `C=C(CN1CCN(c2cccc(C(F)(F)F)n2)CC1)c1ccc(C(=O)Nc2ccccc2N)cc1`: the growth with RPMI-8226 leukemia is 4.35% (active); in the assay with OVCAR-8 ovarian it was 18.8%; with OVCAR-5 ovarian it was 34.8%; with OVCAR-4 ovarian it was 32.9%; with OVCAR-3 ovarian, -38.2% (active); in the assay with HS 578T breast it was 41.1%. Moreover, the growth is 1.99% (active) in the assay on NCI/ADR-RES ovarian; 22.8% with BT-549 breast; -9.74% (active) in the assay with MDA-MB-435 melanoma; 55.2% in the assay with SW-620 colon; 1.51% (active) in the assay with MCF7 breast; 15.5% in the assay with HCT-116 colon. Moreover, the results for the growth in the assay with HCC-2998 colon and with KM12 colon were -41% (active) and -3.75% (active), respectively.
Regarding `CCN(CC)CCCNc1cccc2c(SCc3ccccc3)ccnc12`, the growth in the assay with RPMI-8226 leukemia is -39.7% (active); in the assay on OVCAR-8 ovarian it was 89.9%; in the assay with OVCAR-5 ovarian it was 107%; with OVCAR-4 ovarian, 104%; with SK-OV-3 ovarian, 97.8%; in the assay with IGROV1 ovarian, -40.3% (active). The growth is 36.8% with OVCAR-3 ovarian; 42% in the assay with NCI/ADR-RES ovarian; 103% with T-47D breast; 74.8% in the assay on BT-549 breast; -27.9% (active) in the assay with MDA-MB-435 melanoma; 55% with SW-620 colon. The growth in the assay on MCF7 breast was 98.6%; in the assay on HCT-116 colon, 75%; with HCC-2998 colon, 25.4%; in the assay with KM12 colon it was 34%.
As for `O=C1c2c[n+](Cc3ccccc3)ccc2-c2nc3ccccc3c3ccnc1c23`, the growth was -25.2% (active) in the assay with RPMI-8226 leukemia; -11% (active) in the assay with OVCAR-5 ovarian; -38.7% (active) with OVCAR-4 ovarian; -13% (active) in the assay on SK-OV-3 ovarian; -46.1% (active) with IGROV1 ovarian; -66.8% (active) with OVCAR-3 ovarian. The growth was -18.8% (active) in the assay on HS 578T breast; 75.9% in the assay on NCI/ADR-RES ovarian; -48.4% (active) with T-47D breast; -30.7% (active) in the assay on BT-549 breast; -81.8% (active) in the assay with MDA-MB-435 melanoma; -12.9% (active) in the assay with SW-620 colon. Further, the growth in the assay with MCF7 breast is -42.3% (active); in the assay with HCT-116 colon, -31.5% (active); in the assay on HCC-2998 colon, -53% (active); in the assay with KM12 colon, 2.73% (active).
With `COc1ccc2nc3cc(Cl)ccc3c(N3CCN(c4ccnc(N5CCOCC5)n4)CC3)c2c1`, the growth with RPMI-8226 leukemia was 11.3%; with OVCAR-8 ovarian it was 59.2%; with OVCAR-5 ovarian, 83.8%; in the assay with OVCAR-4 ovarian, 55.6%; with SK-OV-3 ovarian, 85.5%; with IGROV1 ovarian, 77.8%. Besides, the growth in the assay with OVCAR-3 ovarian was 4.76% (active); in the assay on HS 578T breast it was 99.2%; with T-47D breast, -37.9% (active); in the assay with MDA-MB-435 melanoma it was 57%; in the assay on SW-620 colon, 3.94% (active); with MCF7 breast, -82% (active). Besides, the growth was 1.63% (active) in the assay on HCT-116 colon, 12.9% in the assay with HCC-2998 colon and 53.2% in the assay on KM12 colon.
Consider `O=C1NC(=O)C(CC(=O)n2c(-c3ccccc3)nc3ccccc32)C(=O)N1`, for which the growth was 101% in the assay with RPMI-8226 leukemia; 101% in the assay with OVCAR-8 ovarian; 103% in the assay on OVCAR-5 ovarian; 98.3% in the assay on SK-OV-3 ovarian; 93.3% in the assay with IGROV1 ovarian; 106% with OVCAR-3 ovarian. For the same compound, the growth with HS 578T breast was 102%; with T-47D breast, 93.5%; with MDA-MB-435 melanoma, 106%; in the assay on SW-620 colon, 104%; in the assay on MCF7 breast, 92.4%; with HCT-116 colon it was 104%. In addition, the growth in the assay with HCC-2998 colon was 113%; in the assay with KM12 colon, 101%.
In the case of `O=[N+]([O-])c1cccc(-c2nc3sccn3c2-c2ccnc(NCCCNS(=O)(=O)c3cccc(F)c3)n2)c1`, the growth in the assay on OVCAR-8 ovarian is -5.3% (active); in the assay on OVCAR-5 ovarian, 66.2%; in the assay with OVCAR-4 ovarian, -12.2% (active); with SK-OV-3 ovarian it was 44.6%; with IGROV1 ovarian it was 3.18% (active); with OVCAR-3 ovarian it was -2.65% (active). The growth with HS 578T breast is 31.2%; in the assay on NCI/ADR-RES ovarian, -20.8% (active); with T-47D breast, -13.4% (active); with BT-549 breast, -16.8% (active); in the assay on MDA-MB-435 melanoma, -19.4% (active); in the assay with SW-620 colon, 22.9%. In addition, the growth was -18.9% (active) with MCF7 breast, 7.77% (active) in the assay on HCT-116 colon, 65.6% in the assay with HCC-2998 colon and -10.6% (active) in the assay on KM12 colon.
